# Screens from PubChem.
# Hits are enriched below; roughly 2.1% of the tested compounds scored in any of these assays.
# SMARCA2 act: activators of SMARCA2 function. MG213 cells, MMTV-luciferase reporter, dexamethasone, overnight. activation, % at 9.1 µM. actives 1% (n = 370,000); in the data active = activation above about 7.8%;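 note: 0% = vehicle wells and 100% = reference activator wells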
# MsrA act: bovine methionine sulfoxide reductase A activation | purified bovine MsrA, absorbance read-out | activation, % at 10.6 µM | actives 0.3% (n = 360,000); in the data active = activation above about 7.5%;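 note: 0% = vehicle and 100% = reference activator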
# ABCB6 inh 2: inhibitors of human ABC transporter ABCB6; actives 0.19% (n = 360,000); fluorescence ratio to DMSO, % at 10 µM; K562-ABCB6 porphyrin accumulation, flow cytometry, 1 h; hits give low values; Q9NP58;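 active = fluorescence ratio to DMSO below 75%, the collection mean minus 3 SD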;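 note: signal is porphyrin accumulated inside mitochondria; 100% equals median channel fluorescence of DMSO control wells; lower ratio means ABCB6 inhibition with less porphyrin fluorescence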
# Target sequence (Q9NP58 whole entry, looked up): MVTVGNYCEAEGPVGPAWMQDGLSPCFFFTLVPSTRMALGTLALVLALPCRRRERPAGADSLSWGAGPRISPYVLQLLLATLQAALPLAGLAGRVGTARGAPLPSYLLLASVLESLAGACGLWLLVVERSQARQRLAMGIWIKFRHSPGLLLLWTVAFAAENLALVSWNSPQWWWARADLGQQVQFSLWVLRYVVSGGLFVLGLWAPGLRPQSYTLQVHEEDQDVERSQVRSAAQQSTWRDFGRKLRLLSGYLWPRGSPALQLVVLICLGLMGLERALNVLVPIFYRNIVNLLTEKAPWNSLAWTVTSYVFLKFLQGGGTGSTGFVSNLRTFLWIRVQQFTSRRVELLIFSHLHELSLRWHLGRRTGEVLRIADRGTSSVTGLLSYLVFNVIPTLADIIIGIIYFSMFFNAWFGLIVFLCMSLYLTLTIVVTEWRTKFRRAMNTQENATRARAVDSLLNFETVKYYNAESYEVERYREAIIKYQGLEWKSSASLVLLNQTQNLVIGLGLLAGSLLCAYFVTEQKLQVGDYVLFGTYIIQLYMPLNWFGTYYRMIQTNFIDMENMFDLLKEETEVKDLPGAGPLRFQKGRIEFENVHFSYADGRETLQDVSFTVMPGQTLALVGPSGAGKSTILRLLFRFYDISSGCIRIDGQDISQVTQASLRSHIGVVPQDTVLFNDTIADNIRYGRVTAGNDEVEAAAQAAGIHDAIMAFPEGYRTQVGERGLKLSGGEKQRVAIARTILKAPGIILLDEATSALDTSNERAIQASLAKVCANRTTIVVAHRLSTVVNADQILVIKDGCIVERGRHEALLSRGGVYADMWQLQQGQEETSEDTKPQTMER
# MsrA inhibitor: inhibitors of bovine MsrA; purified bovine MsrA, absorbance read-out; inhibition, % at 15.5 µM; actives 0.75% (n = 360,000); AID 651718; in the data active = inhibition above about 4.5%;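 note: 0% = vehicle wells with enzyme and 100% = reference inhibitor wells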
# SMARCA2 act conf: confirmation of SMARCA2 (BRM) function activators | MG213 cells, MMTV-luciferase with dexamethasone, luminescence, overnight; MG213 cells expressing E1A, Rb sequestered; DMSO wells 0%, reference activator 100% | activation, % at 9.1 µM | actives 30% (n = 3,500) | shares compounds with SMARCA2 act;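 active = activation above its plate's cutoff, the mean activation of tested wells plus 3 SD, cut at about 7.9% in these data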
# VP16 Luc act: counter-screen for SMARCA2 activators: GAL4-VP16 luciferase reporter activation; shares compounds with SMARCA2 act; HEK293 GAL4-VP16 pG5luc reporter, luciferase luminescence; scaled: DMSO wells 0%, SAHA wells 100%; actives 41% (n = 3,500); activation, % at 9.1 µM;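 active = activation above the solvent-only control well mean plus 3 SD, averaged across control plates, cut at about 5.2% in these data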
# Starred values were filed as active, the others as inactive; . = no result shown.
SMILES,SMARCA2 act,MsrA act,ABCB6 inh 2,MsrA inhibitor,SMARCA2 act conf,VP16 Luc act
CN(C)C(=O)c1cccc(-c2cnc3c(NC=O)cc(-c4ccccc4N(C)C)cn23)c1,-2,-7,103,2,.,.
O=C(Nc1ccc2cn[nH]c2c1)c1c(Cl)cccc1Cl,0,-6,101,0,.,.
CC(=O)c1cc(-c2ccccc2)n(CC(=O)NCc2ccccc2)c1C,1,.,.,.,.,.
CN(C(=O)c1cc2c(=O)n3ccccc3nc2n1C)C1CCCCC1,8.0*,-2,98,2,2,14*
CC(=O)N1CCCN(C(=O)CCn2nnc3ccccc32)CC1,-2,.,.,.,.,.
CCOC(=O)[C@@]12CCCC3=C1N(CCC3)C(=O)[C@H]2CC(=O)NCC1CCCCC1,1,.,.,.,.,.
Cc1sc2nc3c4ccccc4c(NCc4ccco4)nn3c(=O)c2c1C,13*,-1,92,0,43*,19*
Cc1cccc(C)c1NC(=O)c1c[nH]c2ccccc12,13*,-1,96,0,8.7*,9.4*
COc1ccc(-c2cc(C)no2)cc1S(=O)(=O)Nc1ccc(NC(C)=O)cc1,8.7*,-3,97,0,-2,2
O=C1C=C(c2cccs2)C[C@H](c2ccccc2)[C@H]1n1nnc([N+](=O)[O-])n1,8.3*,-8,93,2,8.3*,2
COc1ccc([C@H]2CC(=O)C[C@@H](CCn3cc(-c4ccc(F)cc4)nn3)O2)cc1,9.6*,-2,127,0,-3,1
CCCC(=O)OC12CCCN(C1)/C(=C/c1cccc(Cl)c1)C2 (stereo not drawn),-4,.,.,.,.,.
CN1CCN(C(=O)c2cn(C)c3ccc(S(=O)(=O)N(C)C4CCCCC4)cc3c2=O)CC1,8.5*,-8,104,2,-2,2
CN(C)C(=O)c1cccc(-c2cnc3c(NC=O)cc(-c4ccccc4Cl)cn23)c1,9.8*,-4,96,1,19*,4
CC(C)(C)c1ccc(OCc2ccc(C(=O)N3CCOCC3)o2)cc1,3,-10,100,0,.,.
Cc1cccc(NC(=O)COC(=O)c2ccc(S(=O)(=O)N3CCCC3)cc2)c1,-3,0,99,1,.,.
CC(=O)C1C(=O)C=C(c2cccs2)CC1c1ccccc1 (stereo not drawn),0,-11,90,2,.,.
CCOC(=O)c1cnn(-c2cccc(Cl)c2)c1N,9.4*,-9,98,1,6,2
COc1cccc(N2CCN(C(=O)CCn3nnc4ccccc43)CC2)c1,9.4*,.,.,.,7,1
COc1ccc(NC(=O)/C=C/c2cccc(F)c2)cn1,12*,0,97,0,3,10*
CC(COc1cccc(F)c1)CN1CCC(C(O)(c2ccccc2)c2ccccc2)CC1 (stereo not drawn),-6,.,.,.,.,.
COc1ccc(CN2CC(C(=O)NCCC3=CCCCC3)CC2=O)cc1 (stereo not drawn),0,-3,93,-1,.,.
CCCCNC(=O)OCCCN1CCC2(CCC(c3ccccc3)CC2)C1 (stereo not drawn),-4,.,.,.,.,.
COCCN(CC(=O)Nc1cccc(C)c1C)C(=O)c1ccc2ccccc2n1,9.0*,-2,91,0,6,2
COc1ccc(-c2ccc(SCC(=O)N3c4ccccc4CC3C)nn2)cc1OC (stereo not drawn),13*,-2,94,1,2,4
SMILES,SMARCA2 act,MsrA act,ABCB6 inh 2,MsrA inhibitor,SMARCA2 act conf,VP16 Luc act
COC(=O)C1=C(C)N(Cc2cccc(C(F)(F)F)c2)C(=NCc2ccc(C(F)(F)F)cc2)NC1c1cccc(F)c1 (stereo not drawn),-12,.,.,-1,.,.
O=C(O)CCCNS(=O)(=O)c1ccc(F)cc1,8.8*,-1,97,1,5,0
COC(=O)CN1CCN(C(=O)c2nocc2C)CC1,-3,.,.,.,.,.
CC1CCC(NC(=O)C(C)N2C(=O)C3CCCCC3C2=O)CC1 (stereo not drawn),9.3*,-3,102,0,2,2
Cc1cc(C)nc(Nc2nc(-c3ccccc3)cs2)n1,4,-4,95,0,.,.
Cn1c(=O)c2[nH]c(SCC(=O)NCCc3ccc(F)cc3)nc2n(C)c1=O,-5,.,.,.,.,.
O=C(/C=C/c1ccc(Br)cc1)c1ccc(NC2=NCCCS2)cc1,25*,-4,94,4.8*,12*,2
COc1ccc2[nH]c3c(C)c4ccncc4c(C)c3c2c1,16*,2,159,0,48*,1
COC(=O)[C@]12C[C@H](CC(=O)N3CCCCC3)C(=O)N(Cc3ccccc3)C1=C[C@H](COCc1ccccc1)O[C@@H]2C,2,.,.,.,.,.
Cc1[nH]c2ccc(C(=O)N3CCCC3)cc2c1C,2,-4,95,0,.,.
O=C(NCc1cccs1)c1cccc2c(-c3ccc(F)c(F)c3)coc12,-2,-2,101,1,.,.
COC(=O)c1sc(-c2ccc(Cl)cc2)cc1NC(=O)/C=C/C(=O)O,9.1*,-3,95,1,0,-1
O=C(Nc1ccccc1Oc1ccccc1)NC1CCCCN(Cc2ccc(Cl)cc2)C1=O (stereo not drawn),-2,.,.,.,.,.
O=C(/C=C/c1ccccc1)NC(=O)c1ccccc1O,9.6*,-4,97,1,11*,6.4*
CCOC(=O)CSc1cccc2cccnc12,9.4*,1,106,1,-9,1
O=C(NCC1CCCO1)c1nn2c(c1Cl)NC(c1ccc(F)cc1)CC2C(F)(F)F (stereo not drawn),-1,-4,85,1,.,.
Cc1nccc(-c2cc(-c3ccc(Cl)cc3Cl)no2)n1,16*,-4,98,0,14*,3
COc1ccccc1OCCNC(=O)c1ccc(Br)cc1,8.8*,-2,98,0,3,4
Cc1ccc2c(ccc[n+]2CC(=O)c2ccccc2)c1,12*,-13,124,1,-4,0
O=C(Cc1cccs1)N/N=C\c1ccc([N+](=O)[O-])s1,-6,6,99,4,.,.
O=C(C1CCCN1S(=O)(=O)c1cccs1)N1CCc2ccccc2C1 (stereo not drawn),-3,.,.,.,.,.
Nc1ccc(Nc2nc(-c3ccncc3)cs2)cc1,13*,-3,97,1,11*,13*
O=C(CN1C(=O)CCSc2ccccc21)Nc1ccc(Cl)c(Cl)c1,-1,.,.,.,.,.
CC1(C(=O)NS(=O)(=O)c2ccccc2Cl)CCN1C(=O)C/C=C/c1ccccc1 (stereo not drawn),-2,-4,104,0,.,.
COc1ccc(-c2cc(C)no2)cc1S(=O)(=O)NCC(C)c1ccccc1 (stereo not drawn),-2,-2,99,0,.,.
